From PubChem BioAssay (NCATS)
Results filed as inconclusive are left out. Activity calls are given as the source filed them. Calls come from the whole dose curve; as a rule, active = well fitted curve in the direction sought with a large enough effect; inconclusive = small, poorly fitted or top-dose-only effect, or another doubt; inactive = no such curve, though single readings can be large; an effect the other way counts as inactive or inconclusive.

Key:
[1] = target: Cellular tumor antigen p53 (Homo sapiens) (UniProt P04637); assay: Primary qHTS for small molecule compounds that upregulate eGFP-tagged delta133p53alpha (in N-terminal) cells. (AID 2060322); details: NCI-H358 eGFP-delta133p53alpha fluorescence, 24 h; activation: stronger effect = higher value;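 note: cells pre-induced with doxycycline then dosed without doxycycline; series mostly up to about 56 µM; 0% = DMSO vehicle and 100% = reference activator; nearly all actives have a fitted effect of over 75% in size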
How it was run: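 NCI-H358 cells pre-induced 24 h with 10 ng/ml doxycycline for eGFP-delta133p53alpha, plated dox-free and exposed 24 h at 37C to titrated compounds. Fixed, Hoechst-stained; gated GFP peak intensity by laser scanning cytometry, normalized to DMSO (0%) and 57.5 uM 5-azacytidine (100%).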

[2] = target: Aldehyde dehydrogenase, mitochondrial (Homo sapiens) (UniProt P05091); assay: qHTS for Inhibitors of the Aldehyde Dehydrogenase Family (ALDH2) Primary screen (AID 2061308);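 note: plate controls were vehicle for no effect and reference inhibitor for full effect; nearly all actives have a fitted effect of over 55% in size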
[3] = target: Retinaldehyde dehydrogenase 3 (Homo sapiens) (UniProt P47895); assay: qHTS for Inhibitors of the Aldehyde Dehydrogenase Family (ALDH1A3) Primary screen (AID 2061315);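 note: plate controls were DMSO vehicle for no effect and reference inhibitor for full effect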

Cellular tumor antigen p53 (Homo sapiens), sequence (P04637 whole entry, looked up): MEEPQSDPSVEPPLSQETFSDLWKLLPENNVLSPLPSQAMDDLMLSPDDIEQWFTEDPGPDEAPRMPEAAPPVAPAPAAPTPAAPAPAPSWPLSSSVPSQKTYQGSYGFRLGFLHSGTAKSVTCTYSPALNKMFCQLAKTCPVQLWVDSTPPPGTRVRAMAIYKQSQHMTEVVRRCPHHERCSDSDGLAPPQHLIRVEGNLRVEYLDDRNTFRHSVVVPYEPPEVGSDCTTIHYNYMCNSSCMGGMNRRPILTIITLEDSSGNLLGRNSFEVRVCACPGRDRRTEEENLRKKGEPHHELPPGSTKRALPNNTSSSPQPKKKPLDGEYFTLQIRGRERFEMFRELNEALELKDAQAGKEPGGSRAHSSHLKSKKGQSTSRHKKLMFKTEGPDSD

CC1(C)CC2C(C1)C(C)(O)C13CC1(COC3=O)C2O (stereo not given)
inactive: activation [1] 8.93% | Potency [2] | Potency [3]

Cn1nccc1-c1ccccc1Oc1ccc(S(=O)(=O)Nc2nccs2)cc1C#N
inactive: activation [1] 3.67% | Potency [2] | Potency [3]

C=C1C2(C)CC3C4(C)OC(C5OC56C4=CC(=O)OC6(C)C)C3(C)C13C(=O)OC(C)C3(O)C2=O (stereo not given)
inactive: activation [1] -9.92% | Potency [2] | Potency [3]

COc1ccc(/C=C/C(N)=O)cc1OC
inactive: activation [1] 2.68% | Potency [2] | Potency [3]

CC(C(O)/C=C/C(C)(C)O)C1CCC2(C)C3C(=O)C=C4C(CCC(O)C4(C)C)C3(C)CCC12C (stereo not given)
inactive: activation [1] -22.3% | Potency [2] | Potency [3]

CC(C)CC(=O)OC[C@H]1O[C@@](COC(=O)CC(C)C)(O[C@H]2O[C@H](CO)[C@@H](O)[C@H](O)[C@H]2OC(=O)CC(C)C)[C@@H](OC(=O)CC(C)C)[C@@H]1O
inactive: activation [1] -7.14% | Potency [2] | Potency [3]

NC(N)=N/N=C/c1ccccc1Cl
inactive: activation [1] 3.67% | Potency [2] | Potency [3]

CCC(C)C(=O)OC1CC(O)C23C4OCC5(C(O)CC2C1(C)C(O)O4)C3C(=O)CC1(C)C(c2ccoc2)CC2OC215 (stereo not given)
inactive: activation [1] 22.1% | Potency [2] | Potency [3]

COc1ccc(CNCc2cccc3ccccc23)cc1
inactive: activation [1] -2.33% | Potency [2] | Potency [3]

COc1cc(C)c(C(=O)NC2C(C)OC(OC3CCC(C)C4C3C=C(C)C3/C(C)=C\CC/C(C)=C/C5(C)C=C(C(=O)O)C(C)CC56OC(=O)/C(=C(\O)C34C)C6=O)C(O)C2(C)O)c(O)c1 (stereo not given)
inactive: activation [1] 3.82% | Potency [2] | Potency [3]
